Consider 27 molecules from PubChem BioAssay (Tox21).

Several values for one entry are separate records, joined by “and”; a condition that tells them apart may be missing. Equal entries are not always repeated. Results filed as inconclusive are left out. The source holds several records for some structures; these can differ, active in one and inactive in another. Activity calls are given as the source filed them. Unless noted, calls come from the whole dose curve; as a rule, active = well fitted curve in the direction sought with a large enough effect in the repeat runs; inconclusive = weak or mixed curves; inactive = no such curve, though single readings can be large; an effect the other way counts as inactive or inconclusive.

Experiment [1] addresses Progesterone receptor (Homo sapiens) (UniProt P06401). Description: qHTS assay to identify small molecule antagonists of the progesterone receptor (PR) signaling pathway (AID 1346795; active = well fitted inhibition curve with a large enough effect in the signal ratio in the repeat runs, not every such curve was filed as active; the % refers to the signal ratio; note: potency is the fitted concentration of half-maximal effect). The essentials:
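PR-UAS-bla HEK293T cells with beta-lactamase reporter under UAS control, in 2% charcoal-stripped FBS, treated with compounds plus 1 nM promegestone (R5020, final) for 16 hr at 37C. Read-out: FRET beta-lactamase substrate fluorescence after 2 hr at room temperature.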
A general note: In qHTS, concentration-response curves come from the screen itself.

The nature of experiment [2]: qHTS assay to identify small molecule antagonists of the TGF-beta/Smad signaling pathway - cell viability counter screen (AID 1346824). Note: nearly all actives have a fitted effect of over 50% in size. Note: potency is the fitted concentration of half-maximal effect. The essentials: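 SBE-bla HEK 293T cells were plated overnight at 37 C, then given compounds in DMSO plus TGF-beta1 (added as 0.25 ng/mL solution) for 5 hr. After the bla read, CellTiter-Glo was added to the same wells and luminescence read after 30 min at room temperature.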

Experiment [3] is described as follows: qHTS assay to identify small molecule agonists of the TGF-beta/Smad signaling pathway - cell viability counter screen (AID 1346829). Note: nearly all actives have a fitted effect of over 45% in size. Note: potency is the fitted concentration of half-maximal effect. The procedure, abridged: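 Same-well cytotoxicity: CellTiter-Glo added after the 2 hr room-temperature beta-lactamase substrate step, luminescence measured 30 min later; cells had 5 hr of compound at 37 C.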
Experiment [4] is described as follows: qHTS assay to identify small molecule agonists of the TGF-beta/Smad signaling pathway (AID 1346859; active = well fitted activation curve with a large enough effect in the signal ratio in the repeat runs, not every such curve was filed as active; the % refers to the signal ratio; note: series mostly up to about 77 µM). The procedure, abridged: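 SBE-bla HEK293T cells plated overnight, then compound exposure for 5 h at 37 C. Beta-lactamase reporter read with LiveBLAzer B/G FRET substrate after 2 h at room temperature, fluorescence at 405 nm excitation, 460/530 nm emission.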

A short description of experiment [5]: Human pregnane X receptor (PXR) small molecule agonists, qHTS cell viability counter screen (AID 1346977). Note: nearly all actives have a fitted effect of over 50% in size. Note: potency is the fitted concentration of half-maximal effect. The procedure, abridged:
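PXR-Luc HepG2 cells (2,000/well, 5% charcoal-stripped FBS) preincubated 5 hr, then exposed to compounds 24 hr at 37 C. Viability read in the same wells by CellTiter-Fluor fluorescence, reagent added at 23 hr, 1 hr incubation.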

A short description of experiment [6]: Caspase-3/7 induction in HepG2 cells by small molecules, qHTS assay (AID 1346978). Note: nearly all actives have a fitted effect of over 15% in size. Note: potency is the fitted concentration of half-maximal effect. The procedure, abridged: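 Wild-type HepG2 cells (2,000/well) were settled 5 h at 37 C, 5% CO2, then exposed to compounds in DMSO for 17 h. Caspase-3/7 activity was read by luminescence 30 min after adding Caspase-Glo 3/7 reagent at room temperature.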
The nature of experiment [7]: qHTS assay to identify small molecule agonists of the progesterone receptor (PR) signaling pathway - cell viability counter screen (AID 1346799; calls by dose curve; note: nearly all actives have a fitted effect of over 45% in size; note: potency is the fitted concentration of half-maximal effect). The essentials: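 Counter screen in the PR-UAS-bla HEK293T wells (2% charcoal-stripped FBS, 16 h compound exposure at 37 C) after the bla read. CellTiter-Glo added, 30 min at room temperature, luminescence read as cell viability.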

The target in experiment [8] is Thyrotropin-releasing hormone receptor (Homo sapiens) (UniProt P34981). Put plainly: qHTS assay to identify small molecule antagonists of the thyrotropin-releasing hormone receptor (TRHR) signaling pathway (AID 1346877; active = well fitted inhibition curve with a large enough effect in the repeat runs, not every such curve was filed as active; note: series mostly up to about 51 µM). The essentials: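 Cells (TRHR-HEK293) are plated and kept 18 h at 37 °C/5% CO2. A calcium-sensitive dye is added for 2 h, compound follows for 5 min at room temperature, and TRH is then given at 1 nM final.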

The target is the same in experiment [9]. Put plainly: qHTS assay to identify small molecule agonists of the thyrotropin-releasing hormone receptor (TRHR) signaling pathway (AID 1346891; calls by dose curve; note: series mostly up to about 58 µM). The procedure, abridged: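 HEK293 cells expressing TRHR plated 18 h at 37 C/5% CO2, calcium dye-loaded 2 h at 37 C, then compound added (agonist mode); kinetic calcium fluorescence read 3 min at 1 s intervals; 15 concentrations in triplicate.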

Experiment [10] can be described thus: qHTS assay to identify small molecule antagonists of the progesterone receptor (PR) signaling pathway - cell viability counter screen (AID 1346798). Note: nearly all actives have a fitted effect of over 50% in size. Note: potency is the fitted concentration of half-maximal effect. The essentials:
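PR-UAS-bla HEK293T cells, 3,000/well in 2% charcoal-stripped FBS medium, dosed with compounds plus R5020 agonist and incubated 16 h at 37C. Viability then measured in the same wells by CellTiter-Glo luminescence after 30 min at RT.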
% is set by controls: 0 for no effect and ±100 for the full control effect.

Chain of Thyrotropin-releasing hormone receptor (Homo sapiens) (P34981 whole entry, looked up): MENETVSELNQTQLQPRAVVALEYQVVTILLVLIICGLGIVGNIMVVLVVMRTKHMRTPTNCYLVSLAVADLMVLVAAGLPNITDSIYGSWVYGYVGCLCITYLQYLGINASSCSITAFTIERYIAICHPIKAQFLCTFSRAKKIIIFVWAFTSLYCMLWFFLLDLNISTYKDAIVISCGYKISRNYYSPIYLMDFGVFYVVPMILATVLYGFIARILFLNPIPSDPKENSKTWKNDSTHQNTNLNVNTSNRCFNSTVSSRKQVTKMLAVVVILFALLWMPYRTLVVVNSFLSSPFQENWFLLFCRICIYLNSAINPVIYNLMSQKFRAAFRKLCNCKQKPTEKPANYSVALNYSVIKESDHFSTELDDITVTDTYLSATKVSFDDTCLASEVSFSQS
Chain of Progesterone receptor (Homo sapiens) (P06401 whole entry, looked up): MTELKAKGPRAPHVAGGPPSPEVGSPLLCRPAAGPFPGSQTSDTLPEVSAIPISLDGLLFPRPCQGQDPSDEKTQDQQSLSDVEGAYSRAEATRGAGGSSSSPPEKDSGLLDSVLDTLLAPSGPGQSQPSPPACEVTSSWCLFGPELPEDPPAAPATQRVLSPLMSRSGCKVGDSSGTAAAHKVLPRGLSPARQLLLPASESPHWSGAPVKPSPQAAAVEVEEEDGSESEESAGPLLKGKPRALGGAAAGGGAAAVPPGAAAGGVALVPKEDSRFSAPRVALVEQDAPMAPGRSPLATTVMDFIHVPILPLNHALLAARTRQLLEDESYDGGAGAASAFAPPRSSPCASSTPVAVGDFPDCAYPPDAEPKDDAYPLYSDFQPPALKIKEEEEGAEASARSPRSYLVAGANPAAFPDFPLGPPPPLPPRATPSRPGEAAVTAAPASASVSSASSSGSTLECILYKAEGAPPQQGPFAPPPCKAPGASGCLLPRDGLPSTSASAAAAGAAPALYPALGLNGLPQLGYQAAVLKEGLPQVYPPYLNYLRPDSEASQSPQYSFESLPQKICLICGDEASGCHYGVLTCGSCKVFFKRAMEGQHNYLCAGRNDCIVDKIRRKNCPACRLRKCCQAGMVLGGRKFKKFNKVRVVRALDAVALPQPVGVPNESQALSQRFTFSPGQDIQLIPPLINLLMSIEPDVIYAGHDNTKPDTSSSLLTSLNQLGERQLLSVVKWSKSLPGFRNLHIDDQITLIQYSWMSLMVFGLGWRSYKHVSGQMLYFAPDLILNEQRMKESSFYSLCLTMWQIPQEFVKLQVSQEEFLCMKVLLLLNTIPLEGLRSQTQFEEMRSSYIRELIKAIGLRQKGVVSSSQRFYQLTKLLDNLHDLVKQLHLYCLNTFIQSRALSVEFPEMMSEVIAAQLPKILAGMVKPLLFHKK

For the molecule `O=Cc1cc(O)ccc1Br`, the Potency in [1] is 55.3 µM (active). Besides, the Potency result in [2], in experiment [3], in experiment [4], in [5] and in experiment [6] was “inactive” throughout.

In the case of `Oc1cc2ccccc2c2ccccc12`, the Potency in [1] is 6.11 µM (active); in experiment [7] it was 12.2 µM (active); in experiment [3], 5.49 µM (active); in experiment [5] it was 13.7 µM (active). Further, the Potency entry in experiment [8], in [9] and in experiment [6] was “inactive” in each case.

`O=C(Nc1ccc(Oc2ccc(Cl)cc2)c(Cl)c1)c1cc(I)cc(I)c1O`: the Potency in experiment [1] is 23.7 µM (active). Further, the Potency entry in experiment [2], in [3], in experiment [4], in [8], in experiment [9] and in [6] was “inactive” in each case.

For `CCCCN(CCCC)C(=O)N(CCCC)CCCC`, the Potency result in experiment [1], in experiment [7], in experiment [2], in experiment [3], in [4] and in [5] was “inactive” throughout. Also, in [6], the Potency entry is “inactive”.

For the molecule `NC(=NCCCCCCN=C(N)/N=C(\N)Nc1ccc(Cl)cc1)/N=C(\N)Nc1ccc(Cl)cc1`, the Potency result was “inactive and 55.5 µM (active)” in [1]; 35.3 µM (active) and 48.7 µM (active) and inactive in [3]. For the same molecule, the Potency result in experiment [7], in experiment [4] and in experiment [6] was “inactive” throughout.

Turning to `Cc1c(C)c2c(c(C)c1O)CCC(C)(COc1ccc(CC3SC(=O)NC3=O)cc1)O2` (stereo unspecified), in [1], the Potency was 18.8 µM (active). Further, the Potency entry in [2], in experiment [3], in experiment [4], in experiment [8], in experiment [9] and in [5] was “inactive” throughout. In experiment [6], the Potency result is “inactive”.

As for `CN(C)C(=O)C1(N2CCCCC2)CCN(CC[C@@]2(c3ccc(Cl)c(Cl)c3)CN(C(=O)c3ccccc3)CCO2)CC1`, the Potency in experiment [1] is 50.9 µM (active); in [7], 20.3 µM (active); in [5] it was 25.5 µM (active); in [6], 45.4 µM (active). For the same molecule, the Potency result in experiment [4] and in experiment [9] was “inactive” in each case.

Regarding `Clc1ccc(C(Cn2ccnc2)OCc2ccc(Sc3ccccc3)cc2)c(Cl)c1` (stereo unspecified), the Potency in experiment [1] was 29.8 µM (active). Also, the Potency entry in [7], in experiment [2], in experiment [3], in [8], in experiment [9] and in experiment [5] was “inactive” throughout. In [6], the Potency result was “inactive”.

Take `C=CC(=O)OCC(CO)(COCC(COC(=O)C=C)(COC(=O)C=C)COC(=O)C=C)COC(=O)C=C`: the Potency in experiment [1] was 6.04 µM (active); in experiment [7], 15.2 µM (active); in experiment [2], 48.4 µM (active); in [3] it was 21.6 µM (active); in experiment [5] it was 3.03 µM (active); in [6], 6.04 µM (active). For the same molecule, the Potency entry in [4] was “inactive”.

As to `NNc1nc(-c2ccccc2)cs1`, in [1], the Potency was 19.9 µM (active). Moreover, the Potency result in [2], in experiment [3], in experiment [8], in experiment [9], in [5] and in experiment [6] was “inactive” throughout.

`CCCCCCCCCCCCCCCC(=O)OC[C@H](O)[C@H]1OC(=O)C(O)=C1O`: the Potency result in experiment [1], in experiment [2], in experiment [3], in experiment [8], in experiment [9] and in experiment [5] was “inactive” each time. In addition, in experiment [6], the Potency result is “inactive”. Also, in [7], the Potency was 27.3 µM (active).

With `CNC(=O)c1ccccc1`, the Potency entry in [1], in [7], in experiment [2], in [3], in experiment [8] and in experiment [9] was “inactive” each time. The Potency entry in experiment [5] and in experiment [6] was “inactive” in each case.

On to `O=C1Cc2cc(CCN3CCN(c4nsc5ccccc45)CC3)c(Cl)cc2N1`, for which the Potency entry in experiment [1], in experiment [7], in experiment [2], in experiment [3], in experiment [8] and in experiment [9] was “inactive” throughout. Further, the Potency entry in [6] is “inactive”.

As to `CC(C)(C)C(=O)OCOC(=O)[C@@H]1N2C(=O)[C@@H](NC(=O)[C@H](N)c3ccccc3)[C@H]2SC1(C)C`, the Potency result in experiment [1], in [7], in experiment [3], in experiment [4], in experiment [8] and in experiment [9] was “inactive” each time. The Potency entry in [5] and in [6] was “inactive” in each case.

For `CCCCN1CCCC[C@H]1C(=O)Nc1c(C)cccc1C`, the Potency entry in experiment [1], in experiment [2], in experiment [3], in experiment [4], in experiment [8] and in [9] was “inactive” in each case. The Potency result in experiment [5] and in experiment [6] was “inactive” throughout.

`CCN1/C(=C/C=C/c2sc3ccccc3[n+]2CC)Sc2ccccc21`: the results for the Potency in experiment [1], in experiment [3] and in [5] were 11.6 µM (active), 4.65 µM (active) and 5.17 µM (active), respectively. In addition, the activity, negative = inhibition in experiment [8] was -4.16% [at 10.5 µM] (inactive). Moreover, the activation in experiment [9] was -0.259% [at 11.8 µM] (inactive). Besides, the caspase activation in experiment [6] is -8.48% [at 19 µM] (inactive).

For `CCCCCCCCCCCCCC[P+](CCCC)(CCCC)CCCC` (tested in a mixture with another compound), the Potency in experiment [10] was 30.8 µM (active); in experiment [7], 30.8 µM (active); in experiment [2], 27.7 µM (active); in [3], 31.1 µM (active); in [5] it was 12.3 µM (active); in experiment [6] it was 27.5 µM (active). Further, the Potency entry in experiment [8] and in experiment [9] was “inactive” throughout.

Consider `O=C(NO)C1(NS(=O)(=O)c2ccc(Oc3ccc(F)cc3)cc2)CCOCC1`, for which the Potency result in experiment [1], in [2], in experiment [3], in [8], in experiment [9] and in experiment [5] was “inactive” throughout. In experiment [6], the Potency result was “inactive”.

As for `CCCCCCCCOC(=O)c1ccc(O)cc1`, the Potency result in [10], in experiment [7], in [2], in [3] and in experiment [4] was “inactive” throughout. In addition, the Potency in [6] is 27.3 µM (active).

Consider `CC(C)(C)C1CCC(CC2=C(O)c3ccccc3C(=O)C2=O)CC1` (stereo unspecified), for which the Potency entry in experiment [10], in experiment [7], in [2], in experiment [3], in experiment [4] and in [6] was “inactive” throughout. Moreover, the Potency in [5] is 10.6 µM (active).

As to `CN1CCC(Nc2ncc3ncnc(Nc4ccc(F)c(Cl)c4)c3n2)CC1`, the Potency is 16.8 µM (active) in [10], 9.44 µM (active) in experiment [7] and 26.6 µM (active) in [5]. In addition, the Potency result in experiment [2], in [3], in [8], in experiment [9] and in [6] was “inactive” in each case.

Regarding `Oc1c(Cl)cc(Cl)c2cccnc12`, the Potency in [1] is 0.841 µM (active). The Potency result in experiment [3], in experiment [8], in [9] and in experiment [6] was “inactive” in each case.

Take `CSc1ccc(/C=C2/C(C)=C(CC(=O)O)c3cc(F)ccc32)cc1`: the Potency result in experiment [10], in experiment [7], in experiment [2], in [3], in experiment [8] and in [9] was “inactive” in each case. Besides, the Potency entry in [5] and in experiment [6] was “inactive” in each case.

On to `Cc1c(C)c2c(c(C)c1OC(=O)CCC(=O)O)CC[C@@](C)(CCC[C@H](C)CCC[C@H](C)CCCC(C)C)O2`, for which the Potency result in [1], in [2], in [3], in [8], in [9] and in experiment [5] was “inactive” each time. The Potency entry in experiment [6] was “inactive”.

Consider `O=C(Oc1cccc2cccnc12)c1ccccc1`, for which the Potency in experiment [10] is 4.22 µM (active); in experiment [7], 4.73 µM (active); in experiment [5] it was 3.35 µM (active). The Potency result in experiment [2], in experiment [3], in experiment [8] and in experiment [9] was “inactive” throughout.

As for `CN(C)[C@@H]1C(=O)C(C(N)=O)=C(O)[C@@]2(O)C(=O)C3=C(O)c4c(O)cccc4C[C@H]3C[C@@H]12`, the Potency entry in experiment [10], in experiment [7], in [2], in [3], in experiment [8] and in experiment [9] was “inactive” in each case. Moreover, the Potency entry in experiment [5] and in [6] was “inactive” each time.

On to `N=C1C=CC(=C(c2ccc(N)cc2)c2ccc(N)cc2)C=C1`, for which the Potency entry in experiment [1], in experiment [3], in [4], in [8], in experiment [9] and in [6] was “inactive” each time. The Potency in experiment [5] was 8.63 µM (active).
